Source: PubChem BioAssay AID1159580 (chemical genetic matrix, 2015)
Where “and” joins values, the source holds several entries; their conditions need not be identical. Equal values may be shown once. Out of some 5,500 compounds screened, about 2,000 (36%) were called active. Inconclusive results (about 18%) are left out. No stated cut-off is given here; in the data, active means normalized growth mostly below about 0.91 (no sharp cut-off); inconclusive means no clear call, values can overlap the other calls; inactive means mostly above about 0.92. The list shows a part of the results.

Assay: chemical genetic growth profiling, strain panel (AID 1159580);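 further: tested at 20 µM; growth read once vehicle control cultures reached saturation at 30 °C; 1 = growth at the plate median or of vehicle wells; lower values mean less growth of the strain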
Conditions: S. cerevisiae deletion strains, growth OD

Measured: normalized growth

COCCc1ccc(OCC(O)CNC(C)C)cc1 (stereo unspecified)
inactive: locus YAL013W, strain DEP1, active compounds read low 1.01 | locus YAL021C, strain ccr4, active compounds read low 1 | locus YAL026C, strain drs2, active compounds read low 1.01 | locus YAL030W, strain snc1, active compounds read low 0.988 | locus YAL040C, strain CLN3, active compounds read low 0.996 | locus YBL061C, strain skt5, active compounds read low 0.989 | locus YBR009C, strain hhf1, active compounds read low 0.998 | locus YBR021W, strain FUR4, active compounds read low 1.01 | locus YBR023C, strain chs3, active compounds read low 0.987 | locus YBR171W, strain sec66, active compounds read low 0.986 | locus YBR229C, strain ROT2, active compounds read low 1 | locus YBR231C, strain swc5, active compounds read low 1.01 | locus YBR279W, strain paf1, active compounds read low 1.01 | locus YCL011C, strain gbp2, active compounds read low 0.96 | locus YCL016C, strain dcc1, active compounds read low 0.966 | locus YCL029C, strain bik1, active compounds read low 1.03 | locus YCL061C, strain MRC1 (second series), active compounds read low 1 | locus YCL061C, strain MRC1, active compounds read low 0.997 | locus YCL069W, strain vba3, active compounds read low 0.992 | locus YCR088W, strain abp1, active compounds read low 1 | locus YDL005C, strain med2, active compounds read low 1 | locus YDL035C, strain GPR1, active compounds read low 0.997 | locus YDL040C, strain nat1, active compounds read low 1.01 | locus YDL074C, strain BRE1, active compounds read low 1.02 | locus YDL101C, strain DUN1, active compounds read low 1.02 | locus YDL134C, strain PPH21, active compounds read low 1 | locus YDL185W, strain tfp1, active compounds read low 1.01 | locus YDL192W, strain arf1, active compounds read low 1 | locus YDR001C, strain nth1, active compounds read low 0.979 | locus YDR069C, strain doa4, active compounds read low 0.991 | locus YDR101C, strain arx1, active compounds read low 1.01 | locus YDR137W, strain rgp1, active compounds read low 0.942 | locus YDR150W, strain NUM1, active compounds read low 1 and 0.986 | locus YDR159W, strain sac3, active compounds read low 1.02 | locus YDR162C, strain NBP2, active compounds read low 1 | locus YDR195W, strain ref2 0.998 | locus YDR297W, strain sur2, active compounds read low 1.02 | locus YDR318W, strain mcm21, active compounds read low 1.02 | locus YDR334W, strain swr1, active compounds read low 0.942 | locus YDR335W, strain msn5, active compounds read low 0.984 | locus YDR363W, strain ESC2, active compounds read low 1.02 | locus YDR388W, active compounds read low 1.02 | locus YDR392W, strain spt3, active compounds read low 0.944 | locus YDR502C, strain sam2, active compounds read low 0.997 | locus YEL003W, strain gim4, active compounds read low 0.996 | locus YEL037C, strain rad23, active compounds read low 0.989 | locus YEL061C, strain CIN8 (second series), active compounds read low 0.975 | locus YEL061C, strain CIN8, active compounds read low 1.01 | locus YER002W, strain NOP16, active compounds read low 0.993 | locus YER015W, strain faa2, active compounds read low 0.988 | locus YER016W, strain bim1, active compounds read low 0.999 | locus YER110C, active compounds read low 1.01 | locus YER111C, strain swi4, active compounds read low 1 | locus YER155C, strain BEM2 (second series), active compounds read low 1.02 | locus YER155C, strain BEM2, active compounds read low 1 | locus YER167W, strain BCK2, active compounds read low 0.981 | locus YFR010W, strain ubp6, active compounds read low 0.978 | locus YGL078C, strain dbp3, active compounds read low 1.01 | locus YGL086W, strain mad1, active compounds read low 1 | locus YGL167C, strain pmr1, active compounds read low 0.989 | locus YGL173C, strain kem1, active compounds read low 1 | locus YGL227W, strain vid30, active compounds read low 0.988 | locus YGL240W, strain doc1, active compounds read low 1.03 | locus YGL248W, strain PDE1, active compounds read low 1.01 | locus YGL253W, strain hxk2, active compounds read low 0.983 | locus YGR078C, strain PAC10, active compounds read low 1.02 | locus YGR135W, strain pre9, active compounds read low 1.01 | locus YGR229C, strain SMI1, active compounds read low 1.01 and 1.02 | locus YGR252W, strain gcn5, active compounds read low 0.978 | locus YHR013C, strain ard1, active compounds read low 0.956 | locus YHR027C, strain rpn1, active compounds read low 0.971 | locus YHR030C, strain SLT2, active compounds read low 1 and 1.06 | locus YHR079C, strain IRE1 (second series), active compounds read low 1.02 | locus YHR079C, strain IRE1, active compounds read low 1.07 | locus YHR094C, strain hxt1, active compounds read low 1.01 | locus YHR129C, strain ARP1, active compounds read low 1.01 | locus YHR142W, strain chs7, active compounds read low 0.943 | locus YHR200W, strain rpn10, active compounds read low 1.02 | locus YIL066C, strain RNR3, active compounds read low 1.01 | locus YIL073C, strain SPO22, active compounds read low 1.04 | locus YIL125W, strain kgd1, active compounds read low 1.01 | locus YIR030C, strain dcg1, active compounds read low 1.02 | locus YJL092W, strain hpr5, active compounds read low 0.988 | locus YJL095W, strain BCK1 (second series), active compounds read low 0.994 | locus YJL095W, strain BCK1, active compounds read low 1.03 and 1.04 | locus YJL115W, strain asf1, active compounds read low 0.964 | locus YJL129C, strain trk1, active compounds read low 1 | locus YJL134W, strain LCB3, active compounds read low 1 | locus YJL154C, strain vps35, active compounds read low 0.973 | locus YJL164C, strain tpk1, active compounds read low 1.01 | locus YJL166W, strain qcr8, active compounds read low 0.981 | locus YJL168C, strain set2, active compounds read low 1.03 | locus YJL187C, strain SWE1 (second series), active compounds read low 1.03 | locus YJL187C, strain SWE1, active compounds read low 1.04 | locus YJR043C, strain POL32, active compounds read low 1.01 | locus YJR066W, strain TOR1, active compounds read low 1.01
